# Screening results: PubChem, National Center for Advancing Translational Sciences (NCATS)
# Hits are enriched below; roughly 11% of the tested compounds scored in any of these assays.
# Pf growth 96h: inhibits malaria parasite growth, 96 h; P. falciparum luciferase reporter growth, 96 h; Potency, µM (doses to about 28.7 µM), for inactives: at the highest dose activity change, negative = inhibition, most hits filed as inhibitors; 6.9% of 320,000 active; AID 504834
#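 Erythrocytes infected with luciferase-expressing P. falciparum were dispensed at 2% hematocrit and 0.05% parasitemia (final), then incubated with compounds 96 hours at 37 C in 5% CO2. Luminescence after detection reagent addition reported growth.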
# HCV inh: HCV inhibition | Potency, µM (series often up to 41.8 µM), for the others: top-dose activity change, negative = inhibition, usual class: inhibitors | 3.4% of 340,000 active | Huh7.5.1 HCVcc-Cre infection, luciferase reporter, 44 h
#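 Reporter virus HCVcc-Cre (~0.5 moi) infects cells exposed to compound; seeding density 1,000 cells/well with 4 h settling beforehand. Luminescence, 15 sec read, taken 44 h post-infection following a 15 min RT substrate incubation.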
# AMA1-RON2 inh: inhibitors of Plasmodium falciparum AMA1-RON2 interaction. AlphaScreen AMA1-biotinylated RON2 peptide binding. Potency, µM (highest dose often 58.2 µM), without a hit: at the highest dose activity change, negative = inhibition, actives largely listed as inhibitors. 0.2% of 360,000 active. AID 720542;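 further: 0% = vehicle wells and -100% = peptide control; nearly all actives have a fitted effect of over 45% in size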
#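 AMA1 (3D7) with his tag at 25 nM final met compounds first, then biotinylated RON2 peptide at 25 nM; detection used donor plus acceptor beads, 10 µg/mL apiece, read by AlphaScreen after 30 min at room temperature.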
# AmpC no deterg: AmpC beta-lactamase inhibition without detergent. AmpC nitrocefin hydrolysis, absorbance 480 nm, 0.0001% Triton. Potency, µM (titrated, usually from 57.1 µM), for inactives: top-dose activity change, negative = inhibition, hits mostly inhibitors. 0.52% of 330,000 active. AID 485341;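 further: plate controls were no compound for no effect and no enzyme for full effect; nearly all actives have a fitted effect of over 20% in size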
# Target sequence (P00811 whole entry, looked up): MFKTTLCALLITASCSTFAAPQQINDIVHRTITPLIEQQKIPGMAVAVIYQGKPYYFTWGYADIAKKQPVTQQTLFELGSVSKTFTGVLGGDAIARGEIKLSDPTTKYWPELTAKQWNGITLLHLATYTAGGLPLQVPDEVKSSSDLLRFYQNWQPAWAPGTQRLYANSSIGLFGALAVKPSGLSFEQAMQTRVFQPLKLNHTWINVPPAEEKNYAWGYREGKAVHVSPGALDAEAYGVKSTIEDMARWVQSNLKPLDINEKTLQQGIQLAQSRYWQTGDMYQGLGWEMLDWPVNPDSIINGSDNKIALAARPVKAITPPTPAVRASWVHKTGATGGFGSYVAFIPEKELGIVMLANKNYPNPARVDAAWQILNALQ
#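 AmpC (5.3 nM in the dispensed reagent) in 20 mM phosphate pH 7.0 with 0.01% (detergent screen) or 0.0001% Triton X-100 was preincubated with compounds for 15 min at room temperature. Nitrocefin was then added from an 800 uM solution, and hydrolysis was followed at 480 nm.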
# Pf growth 48h: P. falciparum growth inhibition at 48 hours (one generation); P. falciparum luciferase growth in erythrocytes, 48 h; Potency, µM (top dose mostly 28.7 µM), for the others: at the highest dose activity change, negative = inhibition, actives largely listed as inhibitors; 5.9% of 310,000 active; AID 504832
#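 Luciferase-expressing parasites in RBCs, 2% Hct / 0.1% parasitemia final; RPMI 1640 + 0.5% Albumax; 37 C, 5% CO2, one generation; luminescence read-out, lower signal = inhibition.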
# AmpC detergent: blocks E. coli AmpC beta-lactamase in detergent assay. P00811. AmpC hydrolysis of nitrocefin, absorbance 480 nm, 0.01% Triton. Potency, µM (top dose mostly 114 µM), without a hit: at the top dose activity change, negative = inhibition, hits mostly inhibitors. 0.041% of 370,000 active;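 further: 0% = no-compound wells and -100% = no-enzyme wells; nearly all actives have a fitted effect of over 25% in size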
#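 AmpC (5.3 nM in the dispensed reagent) in 20 mM phosphate pH 7.0 with 0.01% (detergent screen) or 0.0001% Triton X-100 was preincubated with compounds for 15 min at room temperature. Nitrocefin was then added from an 800 uM solution, and hydrolysis was followed at 480 nm.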
# * = called active by the depositor; i = inactive; ? = inconclusive; . = no result given; [ ] = another dose, or the depositor's remark. The call rests on the fitted dose curve; in most records, active means well fitted curve in the direction sought with a large enough effect; inconclusive means small, poorly fitted or top-dose-only effect, or another doubt; inactive means no such curve, though single readings can be large; an effect the other way counts as inactive or inconclusive. Unless noted, on the % scale 0 is the no-effect control and ±100 the full control effect; potency means the concentration at half of the fitted maximal effect.
SMILES,Pf growth 96h,HCV inh,AMA1-RON2 inh,AmpC no deterg,Pf growth 48h,AmpC detergent
COc1ccc([C@H]2CC(=O)C=C(c3ccc(F)cc3OCc3ccccc3)C2)cc1OC,?,?,-13%,43%,9.3µM*,-1%
Cc1ccc(C)c(NC(=O)CSc2nnc(-c3cc4occc4n3C)n2-c2ccccc2C)c1,.,.,.,.,.,13%
COc1ccc(C(=O)NCCOC(C)C)cc1OC1CCN(C(C)=O)CC1,10µM*,13%,1%,-1%,11%,-15%
C/C(=N\NC(=O)c1cc(-c2cccnc2)nc2ccccc12)c1ccccc1O,?,4µM*,64%,6%,6.6µM*,-21%
C/C(=N\NC(=O)c1cc(C2CC2)nc2ccccc12)c1ccc(O)cc1O,-2%,6.3µM*,53%,?,?,?
Cc1ccc(-c2nn(-c3ccccc3)cc2/C=C(\C#N)C(=O)NCc2ccccc2)cc1,44%,8%,?,-36%,14%,-5%
Cc1c(NC(=O)c2ccc([N+](=O)[O-])o2)cccc1-c1nc2ncccc2o1,11%,?,8%,-23%,12µM*,-4%
CCOC(=O)c1c(C)n(-c2ccccc2)c2ccc(OC(=O)c3cccc(C)c3)cc12,.,.,.,.,.,2%
COC(=O)CC1(C(=O)OC)Oc2ccc(Br)cc2C(=O)N1c1ccc(Br)cc1Cl (centres undefined),12µM*,?,-10%,6%,?,?
COC(=O)C1C(=O)C2=C(CC1C)NC(=O)CC2c1ccccc1 (centres undefined),-21%,17%,-4%,-13%,?,-11%
CCc1noc(-c2ccc(N(C)Cc3ccc(OC)cc3)c([N+](=O)[O-])c2)n1,.,.,.,.,.,-3%
O=c1[nH]c(N/N=C/c2cc3c(cc2[N+](=O)[O-])OCO3)nc2ccccc12,?,-4%,51%,-15%,37%,-1%
CCOc1ccc2nc(NC(=O)c3cc(=O)c4cc(C)cc(C)c4o3)sc2c1,.,.,.,.,.,19%
N#CCCN(NC1=NS(=O)(=O)c2ccccc21)C(=O)c1ccccc1Br,3.3µM*,8%,-9%,-18%,15%,-2%
COc1ccc(C(=O)NCCc2ccc(C)cc2)cc1OC1CCN(C(C)=O)CC1,17%,3%,20%,106%,-7%,3%
O=[N+]([O-])c1cccc2c([As](=O)(O)O)cccc12,0.47µM*,?,2%,-13%,0.74µM*,2%
COc1cccc2cc(-c3nnc(-c4ccccc4)o3)c(=O)oc12,8.3µM*,-6%,14%,-27%,23%,-2%
O=c1c2ccccc2nc(/C=C/c2ccccc2)n1CCc1ccccc1,4.7µM*,0%,-16%,-30%,?,-5%
Cc1ccc(Oc2cc(NN3CCCCC3)c([N+](=O)[O-])cc2[N+](=O)[O-])c([N+](=O)[O-])c1,?,-1%,-19%,-29%,-6%,-14%
COc1ccc(-n2nc(C(=O)Nc3cc(C)ccn3)c3c4ccccc4n(C)c3c2=O)cc1Cl,.,.,.,.,.,4%
COCCCNC(=O)CCc1nc2cccnc2n1Cc1ccccc1,8.3µM*,25%,-1%,-18%,31%,-14%
CC(C)[C@H](NC(=O)[C@@H]1Cc2c([nH]c3ccccc23)C2c3ccccc3C(=O)N21)C(=O)NCC1CCCO1 (some centres undefined),?,5%,0%,78%,?,-14%
O=S(=O)(c1ccc2ccccc2c1)N1CCN(C2CCN(Cc3ccccc3)CC2)CC1,1%,22µM*,?,54%,?,1%
CC(=O)c1cnc2nc(SCc3ccc(Cl)cc3)nn2c1C,-12%,?,2%,296%,-22%,?
CCc1nnc2n1N(C(C)=O)C(c1ccc(C(C)(C)C)cc1)=C(C(C)=O)S2,.,.,.,.,.,2%
SMILES,Pf growth 96h,HCV inh,AMA1-RON2 inh,AmpC no deterg,Pf growth 48h,AmpC detergent
NC(=O)CN1CCN(Cc2ccc3c(c2)OCO3)CC1,12µM*,16%,-2%,-13%,7%,?
CC(c1ccccc1)[n+]1ccccc1 (centres undefined),12µM*,?,-7%,-10%,9.3µM*,?
O=C(CC(=O)Nc1ccccc1F)Nc1ccc2nc3n(c(=O)c2c1)CCCCC3,.,.,.,.,.,13%
Cc1cc(C)n2nc(C(=O)N/N=C/c3c4ccccc4cc4ccccc34)nc2n1,12µM*,-23%,3%,1%,-9%,-14%
CCn1c(=O)[nH]c2cc(Cl)c(Cl)cc21,14%,-11%,-6%,-16%,2%,?
CCn1c(/C=C\c2ccccc2C)nc2ccccc2c1=O,27%,?,49%,-4%,?,5%
O=[N+]([O-])c1cc([As](=O)(O)c2ccc(O)c([N+](=O)[O-])c2)ccc1O,2.9µM*,17%,0%,-3%,4.7µM*,0%
CC1(C)CC(=O)c2cc(OCC(=O)NCCCN3CCN(c4ccc(F)cc4)CC3)ccc2O1,10%,10µM*,-11%,104%,?,-10%
COc1cccc(C(=O)Nc2cccc(-c3nc4ncccc4o3)c2C)c1,81%,9%,-1%,-26%,11%,?
CCN(C(=O)CSc1nc2cc(C(F)(F)F)ccc2n1Cc1ccccc1)C1CCS(=O)(=O)C1 (centres undefined),9.3µM*,?,-15%,-17%,10µM*,-13%
O=C(Nc1ccc(N2CCN(C(=O)c3ccco3)CC2)c(Cl)c1)c1cc2ccccc2o1,-2%,3.5µM*,-10%,-8%,2.9µM*,-1%
CCCN(C(=O)c1nn(-c2ccc(OC)cc2)c(=O)c2c1c1ccccc1n2C)c1ccc(CC)cc1,.,.,.,.,.,1%
CC(=O)OCCCn1c(C)[n+](C)c2cc(Cl)c(Cl)cc21,37%,14%,-5%,-41%,5.2µM*,-3%
CC[C@]1(c2ccccc2C)ON(c2ccccc2C(F)(F)F)C1=O,?,0%,7%,-30%,2.6µM*,5%
O=S1(=O)CC(N2CCCCC2)CN1Cc1ccccc1 (centres undefined),.,.,-3%,.,.,.
CCC(=O)N1CCc2cc(S(=O)(=O)CCC(=O)Nc3ccc(Cl)c(C(F)(F)F)c3)ccc21,.,.,.,.,.,-2%
Cc1cccc(NC(=O)N2CCN(C(=O)c3nsc4ccccc34)CC2)c1C,.,.,.,.,.,4%
Cc1ccc2cc(C(c3nnnn3C(C)(C)C)N3CCCC3)c(=O)[nH]c2c1C (centres undefined),.,.,.,31%,3.3µM*,-5%
COc1ccc(OC)c(CN2CCN(C(=O)Cc3ccccc3)CC2)c1,12µM*,-5%,?,21%,-1%,-10%
NNC(=O)c1sc(-c2ccccc2)cc1N,16%,24%,34%,-41%,?,2%
CCC(C)n1c(=N)c(S(=O)(=O)c2ccc(C)cc2)cc2c(=O)n3cc(C)ccc3nc21 (centres undefined),.,.,.,.,.,10%
CCOC(=O)c1cc2nc(-c3ccco3)cc(C(F)(F)F)n2n1,29%,3%,12%,-7%,-13%,-9%
